# Rab9 prom act: qHTS Assay for Rab9 Promoter Activators | Huh7 Rab9 promoter-luciferase reporter, luminescence, 24 h | Potency, µM (series often up to 9.22 µM), inactives show at the highest dose activation, negative = inhibition, actives largely listed as activators | 320,000 compounds, 2.8% hits | AID 485297, 2010; further: % of control where 0% means no effect; nearly all actives have a fitted effect of over 60% in size
#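 Using Huh7 cells stably transfected with Rab9 promoter–luciferase, compounds were incubated 24 h at 37 °C, 5% CO2; luciferase luminescence was read 10 min after reagent addition.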
# ELG1 genotoxic: qHTS screen for small molecules that induce genotoxicity in human embryonic kidney (HEK293T) cells expressing luciferase-tagged ELG1 | Potency, µM (series often up to 46 µM), for the others: at the top dose activity change, positive = activation, hits mostly activators | AID 504466, 2011 | 330,000 compounds, 1.3% hits | HEK293T ELG1-luciferase reporter, luminescence, 16 h; further: % of control where 0% means no effect; nearly all actives have a fitted effect of over 60% in size
#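 Luminescence read-out: rising ELG1-luciferase signal, reflecting elevated ELG1 protein under genetic stress, flags genotoxic compounds. Cells were treated for 16 hr at 37 °C before ONE-Glo detection.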
# NPC1 promoter act: qHTS Assay for NPC1 Promoter Activators | Huh7 NPC1 promoter luciferase reporter, 24 h | Potency, µM (doses to about 9.22 µM), for the others: at the top dose activation, hits mostly activators | 320,000 compounds, 2.4% hits | AID 485313, 2010; further: % of control where 0% means no effect; nearly all actives have a fitted effect of over 60% in size
#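 Huh7 cells stably carrying NPC1 promoter–luciferase, plated in Opti-MEM with 10% FBS for 2 h, were exposed to compound in DMSO for 24 h at 37 °C; luciferase reagent was added for 10 min and luminescence read.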
# FLuc counter: qHTS profiling assay for firefly luciferase inhibitor/activator using purifed enzyme and Km concentrations of substrates (counterscreen for miR-21 project). Luciferin 4-monooxygenase (Photinus pyralis), P08659. purified FLuc, Km substrates, luminescence inhibition. Potency, µM (series often up to 57.5 µM), for the others: at the highest dose activity change, negative = inhibition, hits mostly inhibitors. 360,000 compounds, 6.9% hits. AID 588342, 2011;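 further: plate controls were vehicle for no effect and reference inhibitor for full effect; nearly all actives have a fitted effect of over 55% in size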
# Target sequence (P08659 whole entry, looked up): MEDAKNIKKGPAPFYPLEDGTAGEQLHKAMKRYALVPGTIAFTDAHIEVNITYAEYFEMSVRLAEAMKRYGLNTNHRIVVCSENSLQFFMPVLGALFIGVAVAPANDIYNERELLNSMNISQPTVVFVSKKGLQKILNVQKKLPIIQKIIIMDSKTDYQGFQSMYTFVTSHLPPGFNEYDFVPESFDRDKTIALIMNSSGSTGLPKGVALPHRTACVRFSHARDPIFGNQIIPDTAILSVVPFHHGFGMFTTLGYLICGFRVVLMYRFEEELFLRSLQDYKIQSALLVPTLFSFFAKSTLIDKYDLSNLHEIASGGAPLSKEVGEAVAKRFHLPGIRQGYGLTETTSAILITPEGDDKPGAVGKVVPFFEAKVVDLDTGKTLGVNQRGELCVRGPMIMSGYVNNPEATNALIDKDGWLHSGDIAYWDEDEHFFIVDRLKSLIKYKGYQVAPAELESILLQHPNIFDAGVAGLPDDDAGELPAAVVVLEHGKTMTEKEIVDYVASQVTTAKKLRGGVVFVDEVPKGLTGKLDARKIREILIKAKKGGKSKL
#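 Biochemical qHTS of compounds, final roughly 60 µM downward over six points, against 10 nM purified firefly luciferase using Km concentrations of substrates (10 uM D-luciferin, 10 uM ATP) in Tris acetate pH 7.5 buffer; luminescence output.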
# SMN2 splice up: qHTS Assay for Enhancers of SMN2 Splice Variant Expression | HEK293 SMN2-luciferase splicing reporter, luminescence, 30-36 h | Potency, µM (series often up to 46.1 µM), inactives show at the highest dose activity change, positive = activation, most hits filed as activators | 210,000 compounds, 2.8% hits; further: % of control where 0% means no effect; nearly all actives have a fitted effect of over 55% in size
#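 qHTS luciferase splicing reporter: luminescence rises when SMN2 exon 7 is included in transfected HEK293 cells. Compound exposure lasted 30-36 h at 37C, with 4.5 mM final sodium butyrate as control, followed by a ONE-Glo read.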
# Luc counter: Counterscreen for Luciferase (Kinase-Glo TM) Inhibition. 200,000 compounds, 0.28% hits. Potency, µM (titrated, usually from 38.3 µM), inactives show at the top dose activity change, negative = inhibition, most hits filed as inhibitors. Kinase-Glo luciferase, ATP luminescence, 8 min; further: on the % scale 0 is the no-effect control and ±100 the full control effect; nearly all actives have a fitted effect of over 60% in size
#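 Inhibition of Kinase-Glo luciferase light generation was assessed at 10 uM ATP in pH 7.2 imidazole buffer, with luminescence measured after eight minutes at ambient temperature.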
# * hit, by the source's call; ? = inconclusive; . = no result given; [ ] = another dose, or the depositor's remark. Compounds with a hit are over-represented: about 7.3% of the library has one in this group of screens. The call rests on the fitted dose curve; in most records, active means well fitted curve in the direction sought with a large enough effect; inconclusive means small, poorly fitted or top-dose-only effect, or another doubt; inactive means no such curve, though single readings can be large; an effect the other way counts as inactive or inconclusive. Potency means the concentration at half of the fitted maximal effect.
SMILES,Rab9 prom act,ELG1 genotoxic,NPC1 promoter act,FLuc counter,SMN2 splice up,Luc counter
Cc1ccc(-c2ccc(SCC(=O)c3ccccc3)nn2)cc1,?,?,?,15µM*,6.3µM*,-3%
O=c1nc(Nc2ccc(OCc3ccccc3)cc2)sc2ncccc12,13%,-3%,-2%,-2%,3.5µM*,-2%
Cc1ccc(CNC(=O)c2ccc(Cn3c(SCc4ccc(F)cc4)nc4cccnc43)cc2)o1,.,.,.,3.8µM*,0%,.
CCOc1cc2sc(N3CCC(C(=O)Nc4ccc(C)cc4C)CC3)nc2cc1Br,.,.,.,15µM*,?,.
CCOc1ccccc1NC(=O)CCc1c(C)nc2c(c(C)nn2-c2ccccc2)c1C,.,.,.,6%,5%,.
Cc1ccnc(Nc2nc(-c3ccc(F)cc3)cs2)c1,2.5µM*,?,1.8µM*,0.85µM*,.,.
CCc1ccc(NC(=O)N(Cc2ccc(C)cc2)Cc2cccn2-c2nnc(N3CCCC3=O)s2)cc1,.,.,.,-7%,6%,.
Cc1ccc(/C=N/NC(=O)c2ccncc2)s1,6%,3%,1%,?,.,.
Cc1c(C(=O)Nc2cccnc2Cl)oc2ccccc12,3.2µM*,?,2.5µM*,?,.,.
COc1ccc(-n2cc(-c3ccccc3)nc2SCC(=O)Nc2ccccc2C)cc1,.,.,.,4%,.,.
Cc1ccc(-c2nc3ccc(NS(=O)(=O)c4ccccc4)cc3[nH]2)o1,?,?,4µM*,12µM*,?,-7%
COc1ccc(CN2C(=O)CN=C2Nc2cc(C)ccc2C)cc1,30%,18µM*,13%,-1%,-21%,0%
C=C1CCC2C(CC2(C)C)C(=C)CC/C1=N/O (stereo unspecified),.,.,.,.,8%,2%
N/C(=N\OC(=O)c1cccnc1)c1ccc(Cl)cc1Cl,?,?,12%,?,13%,1%
CC(/C=N/NC(=O)NC1CCCCC1)=C\c1ccccc1,18%,10%,14%,?,24%,-2%
CCCCn1c(C)cc2c(c1=O)C1O[C@](c3ccc(OC)cc3)(Cc3cc(OC)c(OC)cc31)O2,3%[1.84 µM],.,-6%[1.84 µM],?,.,.
Cc1nc2ccccn2c1-c1csc(Nc2cccc(O)c2)n1,-1%,2%,1%,-7%,.,-3%
CCOc1ccccc1/C=C/C(=O)c1ccc(Cl)cc1,11%,10%,17%,?,-58%,5%
Cc1c(C(=O)Nc2ccc3c(c2)OCCO3)oc2ccc(Br)cc12,?,?,19%,5.4µM*,.,.
COCCCn1cnc2oc3nc4ccccc4nc3c2c1=O,0.63µM*,2.1µM*,1.6µM*,7.6µM*,10µM*,-7%
CCn1cc(Br)c(C(=O)Nc2cccc(Cl)c2)n1,2µM*,?,4µM*,?,11µM*,1%
CN1CCN(C(=O)c2c(NC(=O)c3ccco3)sc3c2CCC(C(C)(C)C)C3)CC1 (stereo unspecified),5%,0%,2%,-6%,-16%,-2%
COc1ccc(S(=O)(=O)c2cnc3ccc(Cl)cc3c2N2CCCCC2C)cc1 (stereo unspecified),.,.,.,4%,-40%,.
Cc1nc2ccccn2c1C(=O)N/N=C/c1ccc(CNC(=O)C(=O)Nc2ccccc2)o1,2%,3%,-5%,19µM*,?,-3%
C=C1C=C(C(F)F)n2ncc(C(=O)NCc3ccccc3Cl)c2N1,.,.,.,-1%,.,.
O=C(Nc1ccc(NC(=O)c2ccccc2Br)cc1)c1ccccc1,16%,?,23%,-5%,.,.
COc1ccc(Cn2cccc(NC(=O)Nc3cccc(OC)c3)c2=O)cc1,2%,-7%,0%,21µM*,.,.
O=C(NC1CCCC1)c1cc2c(ccc3ccccc32)o1,1µM*,4.6µM*,1.4µM*,6µM*,13µM*,-3%

# Source: PubChem (National Center for Advancing Translational Sciences (NCATS))
